# MbtI inh – blocks the Mycobacterium tuberculosis siderophore enzyme MbtI | P9WFX0 | purified MbtI enzyme, fluorescence intensity read-out | inhibition, % (test concentration not listed) | actives 0.89% (n = 100,000) | AID 493033; in the data active means inhibition mostly above about 56%, no sharp cut-off; inactive means mostly below about 77%
# Target sequence (P9WFX0 whole entry, looked up): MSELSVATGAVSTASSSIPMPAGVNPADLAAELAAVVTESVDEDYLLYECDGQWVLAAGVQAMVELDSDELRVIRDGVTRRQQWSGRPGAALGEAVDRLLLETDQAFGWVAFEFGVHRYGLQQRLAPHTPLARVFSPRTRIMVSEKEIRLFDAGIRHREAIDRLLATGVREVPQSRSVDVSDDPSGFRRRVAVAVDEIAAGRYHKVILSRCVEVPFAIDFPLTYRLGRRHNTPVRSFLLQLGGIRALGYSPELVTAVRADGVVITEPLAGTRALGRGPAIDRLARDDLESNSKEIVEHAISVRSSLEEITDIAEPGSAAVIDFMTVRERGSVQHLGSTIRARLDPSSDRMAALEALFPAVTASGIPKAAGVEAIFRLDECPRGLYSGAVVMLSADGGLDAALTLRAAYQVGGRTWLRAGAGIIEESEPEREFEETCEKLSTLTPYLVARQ
# Polio RdRp inh – inhibitors of poliovirus RNA polymerase binding and polymerization; P03300; poliovirus polymerase elongation, fluorescence polarization; stronger effect = lower value; % elongation, % (compound at 16.7 µg/mL); actives 0.66% (n = 150,000); in the data active means % elongation below about 90%
# AID504770 – E. coli YBA685 growth inhibition, screen for V. cholerae RctB inhibitors. E. coli YBA685 rctB-dependent plasmid, OD600 growth, 3 h; stronger effect = lower value. z-score (concentration not given with the values). actives 0.27% (n = 130,000); in the data active means z-score below about -2, passing the limit was not always enough
# MenB inh – inhibitors of Mycobacterium tuberculosis MenB enzyme. P9WNP5. MenB enzyme assay, absorbance read-out. inhibition, % (test concentration not listed). actives 0.43% (n = 100,000). AID 540299; in the data active means inhibition above about 21%, passing the limit was not always enough
# An asterisk follows results filed as active; i = inactive; / = not tested or not shown; ! = not active in a repeat. The list is not random: actives were taken first. Their share in the collection is about 1.4%.
SMILES,MbtI inh,Polio RdRp inh,AID504770,MenB inh
CC1(C)CC(=O)C=C(NCCc2ccccc2)C1,24,101,1.6,33*
O=S(=O)(Nc1ccc2ccccc2n1)c1cccs1,/,/,1.6,/
CCCCCCC1C(C#N)=C(N)SC(N)=C1C#N,34,119,-0.8,-54
N=C1/C(=C2\NC(c3ccc(Br)cc3)=CS2)CC(=O)N1C1CC1,91*,113,-0.4,-31
O=C(O)CC1C(=O)NC(=Nc2ccccc2)N1c1ccccc1 (stereo not drawn),-9,102,-0.5,-24
NCCS,51*,102,-0.05,0
O=C(Cc1c(F)cccc1Cl)NCCCn1ccnc1,-1,102,0.95,40*
COc1ccc(-c2cc3ccc(O)c(CN4CCCC4)c3oc2=O)cc1,/,108,/,/
Fc1ccc(-c2nc3n(n2)Cc2ccccc2-3)cc1,-10,100,-0.5,-7
CC(C)NC(=S)NCc1cnn(C)c1,-12,98,-0.85,-1
CC(C)(C)c1cc(C(=O)Oc2cccc(C(F)(F)F)c2)n(Cc2ccccc2)n1,1,106,0.6,-18
N#Cc1ccc(-c2ccc(Oc3ncccn3)cc2)cc1,-1,100,-1.4,-9
COC(=O)CN1C(=O)Cc2ccccc2C1=O,/,/,-0.2,/
CCc1ccc(Nc2ncnc3sc4c(c23)CCCC4)cc1,/,103,/,/
CC(=O)Nc1ccccc1N,/,111,0,-16
COc1ccc(C(=O)OCC(=O)c2ccc3[nH]c(=O)[nH]c3c2)c(OC)c1,1,88*,-0.4,-17
COCCNC(=O)Cn1ncn2nc(-c3ccccc3)cc2c1=O,15,100,-0.75,-8
CN(C)CCC(=O)c1ccc(Br)cc1,69*,102,-0.8,-6
Cn1ccnc1P(=O)(O)c1ccccc1,6,88*,0.65,-2
S=c1nccc(-c2ccccc2)[nH]1,99,83*,0.1,-47
NC(=O)C1CCN(C(c2ccc(F)cc2)c2nnc(-c3ccccc3)o2)CC1 (stereo not drawn),-19,102,0.5,-12
CCOC(=O)/C=C(\O)C(F)(F)F (tested in a mixture with another compound),/,/,-0.2,/
Cc1csc(=S)n1-c1ccccc1,16,/,1.2,/
COc1ccc(-c2cc(C(F)(F)F)n3nc(C(=O)Nc4cccc(C(F)(F)F)c4)c(Br)c3n2)cc1,/,106,/,/
CN(C)S(=O)(=O)c1cccc(C(=O)N2CCN(c3ccccc3)CC2)c1,-2,99,-0.6,-5
SMILES,MbtI inh,Polio RdRp inh,AID504770,MenB inh
CC(=O)Nc1ccc(S(=O)(=O)N=S(C)(C)=O)cc1,-7,102,0.35,-2
COC(=O)c1sc(=S)n(-c2cc(OC)ccc2OC)c1N,18,98,-0.55,-20
O=c1oc2c(O)c(O)cc3c(=O)oc4c(O)c(O)cc1c4c23,26,83*,0.1,-5
CCOC(=O)c1ccccc1NCn1c(=S)oc2ccccc21,/,103,-1.4,-1
COc1cccc(OCC2COS(=O)O2)c1 (stereo not drawn),0,85*,-0.9,-43
CN1c2ccccc2N(C)C1c1ccc(O)cc1,10,83*,-1.5,-33
COC(=O)C1(c2ccccc2)NC(c2ccccc2C)C2C(=O)N(C)C(=O)C21 (stereo not drawn),-8,102,-0.35,-54
NC(N)=N/N=C/c1ccc(O)c(Cl)c1,-5,102,0,-22
CN1CCCN(Cn2nc3ccccn3c2=S)CC1,48,15*,0.95,-8
CCS(=O)(=O)c1ccc2oc(Nc3ccc(C(C)C)cc3)nc2c1,65,70*,0.6,-20
Cc1ccccc1NC(=O)/C=C\C(N)=O,99*,104,0.65,-8
O=S(=O)(Nc1cccc(-c2ccc(N3CCCCCC3)nn2)c1)c1cccc(F)c1,/,102,/,/
O=C(O)c1ccccc1CSc1nc2ccccc2[nH]1,56*,96,0.6,4
COc1cccc(OC)c1C(=O)Nc1ccc(Br)cc1C,/,/,-0.3,/
COc1ccc(-n2nc3c(N4CCCC(C(=O)NCc5ccc(C)cc5)C4)nnc(C)c3c2C)cc1 (stereo not drawn),/,89*,/,/
O=C1CC(c2ccccc2)SC(N2CCc3ccccc32)=N1 (stereo not drawn),/,/,0.2,/
Cn1c(=O)[nH]c2nnc(-c3ccccn3)nc2c1=O,13,89*,0.95,-52
CC(C)OC(=O)CN1C(=O)C(C)(C)Oc2ccc(C(=O)Nc3ccccc3)cc21,0,103,1.1,25*
N#Cc1c(N)sn(-c2ccccc2)c1=S,94*,79*,-0.35,-5
S=c1[nH]nc(Nc2cccc(Br)c2)s1,98*,102,-0.35,-32
Sc1ccc2c(c1)OCCCO2,94*,98,-0.05,6
COc1ccc(OC)c(CCNC(=O)CCCc2nnc3n(C)c(=O)c4sccc4n23)c1,/,101,/,/
O=C1c2ccccc2C(=O)c2c1ccc(O)c2O,0,98,0.5,3
Fc1ccc(/C=N/c2nnc3nc[nH]n23)cc1,/,88*,-0.7,-4
O=C1NC(=O)N(c2ccccc2)C(=O)/C1=C/c1ccccc1,3,98,2.1,-40
SMILES,MbtI inh,Polio RdRp inh,AID504770,MenB inh
Cc1occc1C(=O)NCc1ccccc1,1,100,-0.15,56*
COc1cccc(OC)c1C(=O)Nc1nnc(CC(C)(C)C)s1,/,71*,-0.25,-19
CCc1ccc(CNCc2cccs2)cc1,-13,105,-1.2,-51
CN1C(=O)/C(=c2/[nH][nH]c(=O)/c2=C\C=C\c2ccccc2)C(=O)c2ccccc21,/,84*,1.8,-14
CCN1C(=O)C(=Cc2ccc(-c3ccc(Br)c(Cl)c3)o2)C(=O)N(CC)C1=S,90*,99,1,4
c1ccc(Nc2nc3c(ccc4ccccc43)s2)cc1,/,83*,-0.55,-19
Cc1ccc(C(C)C)c(OCC(=O)Nc2cccc(-c3nc4ncccc4o3)c2)c1,/,109,/,/
N#CC(C#N)=Cc1ccc(O)c(Cl)c1,61*,100,-0.8,i
CCc1ccccc1NC(=O)C(CC)n1c2ccccc2c2nc(=O)cc(C)n21 (stereo not drawn),18,104,-1.1,-14
CC12COC3(C(=O)N4CCCCC4)CC1CCC32C (stereo not drawn),0,101,-0.15,/
COc1ccc(-c2csc(-n3nc(C)cc3C)n2)cc1,/,/,-0.45,/
O=C(Sc1ccc(Cl)cc1)N1CCOCC1,/,/,0.7,/
CN(C)S(=O)(=O)c1cccc(-c2nnc3n2N=C(c2cccs2)CS3)c1,97*,76*,0.05,-52
N#Cc1c(Cl)nc(Cl)c(Cl)c1Cl,72,76*,-3.5*,0
COc1cccc(Cn2c(=O)n(CCc3ccccc3)c(=O)c3cccnc32)c1,-14,101,0.65,-4
CCCCS(=O)(=O)CC(O)CSc1nc(-c2ccc(C)cc2)cc(-c2ccccc2)c1C#N (stereo not drawn),/,81*,/,/

# Bioassay records deposited in PubChem by ICCB-Longwood Screening Facility, Harvard Medical School.
